{
  "source": "ChEMBL document CHEMBL4513216",
  "about": "“Probing the Open Global Health Chemical Diversity Library for Multistage-Active Starting Points for Next-Generation Antimalarials” (ACS Infect Dis, 2020)",
  "note": "About 8,600 (12%) of roughly 69,000 compounds showed an effect of 50% or more. What follows is part of a selection rich in strong results, with near analogues and random picks from the rest.",
  "data": [
    {"system": "Plasmodium berghei", "experiment": "Screen against P. berghei liver stage (PbLuc), transformed with Luciferase, at 10uM", "type": "functional, HepG2", "settings": "tested at 10 uM", "units": {"INHIBITION": "%"}, "values": [
      {"smiles": "O=S(=O)(CCN1CCc2c(ncn2C2CC2)C1)c1ccccc1", "INHIBITION": -11.4},
      {"smiles": "COCCN1CCC1c1cc(NC2CCCC2)nc(C)n1", "note": "(stereo unspecified)", "INHIBITION": 4.41},
      {"smiles": "O=C(Cc1cccs1)NCC1(O)CCc2ccccc2C1", "note": "(stereo unspecified)", "INHIBITION": 37.4},
      {"smiles": "CN(C)C(CNC(=O)c1[nH]nc(C2CC2)c1Br)C1CC1", "note": "(stereo unspecified)", "INHIBITION": -4.15},
      {"smiles": "O=C(O)CNC(=O)Cc1csc(-c2ccccc2F)n1", "INHIBITION": 32.8},
      {"smiles": "COc1cc(CN(C)Cc2cccnc2)c(SC)cc1OC", "INHIBITION": 54.7},
      {"smiles": "Cc1cc(F)ccc1NC(=O)NCC(C)N1CCOCC1", "note": "(stereo unspecified)", "INHIBITION": 39},
      {"smiles": "O=C(c1cocn1)N1CCC[C@]2(C[C@@H](OCC3CC3)CO2)C1", "INHIBITION": -2.72},
      {"smiles": "c1nc2c(c(C3CCOC3)n1)CCN(Cc1ccoc1)CC2", "note": "(stereo unspecified)", "INHIBITION": 12.1},
      {"smiles": "O=C(NCCc1c[nH]cn1)c1n[nH]c2c1CCC2", "INHIBITION": -11.1},
      {"smiles": "c1ccc(-n2ncc(CNCC3CCCN3c3cccnn3)n2)cc1", "note": "(stereo unspecified)", "INHIBITION": 57.2},
      {"smiles": "Cc1ccc(-c2cc(N)c(=O)n(CC(=O)NC3CCCCC3)n2)s1", "INHIBITION": 55.2},
      {"smiles": "CCCc1nc(CN(CC)C(=O)c2onc3ccccc23)no1", "INHIBITION": -14.1},
      {"smiles": "CC(=O)c1ccc(N2CCN(C(=O)c3cc(C(C)C)nn3C)CC2)cc1", "INHIBITION": 36.3},
      {"smiles": "O=C(c1ccco1)N1CCOCC2(C1)CN(c1ccccn1)C(=O)CO2", "note": "(stereo unspecified)", "INHIBITION": 22.4},
      {"smiles": "COc1ccccc1N1CCN(C(=O)c2ccnc(N(C)C)c2)CC1", "INHIBITION": 77.15},
      {"smiles": "Cc1ccc(NS(=O)(=O)c2ccc(C#N)cc2)c(CN(C)C)c1", "INHIBITION": -33.5},
      {"smiles": "O=C(O)c1nc(SCc2ccccc2)ncc1Br", "INHIBITION": 32.4},
      {"smiles": "CCc1nc(CN(C)C2CCN(CCc3ccncc3)C2)no1", "note": "(stereo unspecified)", "INHIBITION": -12.2},
      {"smiles": "Cc1nn(CCCNC(=O)C2CCN(S(C)(=O)=O)CC2)c(Cl)c1Cl", "INHIBITION": 14.8},
      {"smiles": "O=C(Cc1csc(-c2ccco2)n1)N1CCSCC1", "INHIBITION": -5.25},
      {"smiles": "Cc1nn(C)c2nc(-c3ccccn3)nc(NC[C@@H]3CCCO3)c12", "INHIBITION": 10.4},
      {"smiles": "CC(C)CN(CC(F)(F)F)S(=O)(=O)c1cc(C(N)=O)n(C)c1", "INHIBITION": -36.4},
      {"smiles": "O=C(CC1CCCC1)N1CCC2(CCN2Cc2ccc(F)cc2)C1", "note": "(stereo unspecified)", "INHIBITION": -43},
      {"smiles": "CCCN(Cc1nccn1C)C(=O)c1cc(C)nc(C)n1", "INHIBITION": 42.1},
      {"smiles": "O=C(O)c1cccc2c(Br)cccc12", "INHIBITION": 73.9},
      {"smiles": "CNS(=O)(=O)c1ccc(F)c(C(=O)NCc2ccnc(OC)c2)c1", "INHIBITION": 31.2},
      {"smiles": "CO[C@@H]1CCN(C(=O)c2ccccn2)[C@H]1Cc1ccccc1", "INHIBITION": -15.1},
      {"smiles": "CCN1CCC2(CC1)CC(NC(=O)N(C)C)c1cc(C)ccc12", "note": "(stereo unspecified)", "INHIBITION": 12.2},
      {"smiles": "Cc1ccc(CN2CCC3(CC2)CN(c2ccccc2)C(=O)CO3)o1", "INHIBITION": 68.4},
      {"smiles": "CCCc1nc(C)c(CN2CC3(CCOC3)CCC2=O)s1", "note": "(stereo unspecified)", "INHIBITION": 33.7},
      {"smiles": "Cc1ccc(CN2CCC3(CC(C(=O)NCC4CC4)=NO3)C2)s1", "note": "(stereo unspecified)", "INHIBITION": -117},
      {"smiles": "CCOc1ccc(CN2CCN(C(=O)c3ccc(C)n3C)CC2)cc1", "INHIBITION": 74.8},
      {"smiles": "O=C(c1ccco1)N1CCCC2(CCN(c3nncs3)C2)C1", "note": "(stereo unspecified)", "INHIBITION": 56.6},
      {"smiles": "CN(C)C(=O)NCC(=O)N1CCCC2(CCC(=O)N(CC3CC3)C2)C1", "note": "(stereo unspecified)", "INHIBITION": 24.9},
      {"smiles": "Cc1noc(C)c1CN1CCc2ncnc(-c3cccnc3)c2CC1", "INHIBITION": 25.8},
      {"smiles": "O=C1CC(c2ccc(Cl)c(Cl)c2)c2c(n3ccsc3nc2=O)N1", "note": "(stereo unspecified)", "INHIBITION": 36.2},
      {"smiles": "N#Cc1ccc(F)c(CN2CCc3sccc3C2)c1", "INHIBITION": 41.6},
      {"smiles": "COc1ncnc2c1CCN(C(=O)NCc1cccc(F)c1)CC2", "INHIBITION": 17.2},
      {"smiles": "CNC(=O)c1cccnc1N1CCC(Oc2ccc(F)cc2)CC1", "INHIBITION": 93.6},
      {"smiles": "Cc1cc(NC(=O)Cn2ccc(-c3ccc4c(c3)OCO4)n2)n(C)n1", "INHIBITION": 13.8},
      {"smiles": "CN(C)CC(=O)N1CC(c2nn(C)c3nccnc23)C1", "INHIBITION": -0.902},
      {"smiles": "O=C(c1ccc(F)cc1)N1CCC2(CCCN2CC2CC2)CC1", "INHIBITION": 26.6},
      {"smiles": "O=C(C1CC1)N1CCC2(CCCN2Cc2ccc(F)cc2)CC1", "INHIBITION": 13.7},
      {"smiles": "Cc1ccc(F)c(S(=O)(=O)NCc2[nH]ncc2Br)c1", "INHIBITION": 52.9},
      {"smiles": "Cc1cc(-c2cnc(NC3CCCCC3)nc2-c2ccco2)on1", "INHIBITION": 60.5},
      {"smiles": "CN(Cc1ccsc1)C(=O)Nc1ccc(N(C)C)nc1", "INHIBITION": 33.8},
      {"smiles": "CCCC(=O)NCCCn1ncc2c(C)cccc21", "INHIBITION": 2.69},
      {"smiles": "O=C(O)c1ccnc(-c2ccnc(N3CCC4(CCO4)CC3)n2)c1", "INHIBITION": 40.2},
      {"smiles": "CO[C@@H]1CCN(S(=O)(=O)c2cn(C)cn2)[C@H]1Cc1cnn(C)c1", "INHIBITION": 49.1},
      {"smiles": "Cc1cnc(CN2CCOC(CNc3cccnn3)C2)cn1", "note": "(stereo unspecified)", "INHIBITION": 2.26},
      {"smiles": "Cc1cc(NC(=O)NCC(C)N2CCOCC2)n(C)n1", "note": "(stereo unspecified)", "INHIBITION": -17},
      {"smiles": "Cc1cnn(CCC(=O)N2CCN(c3ccc(C#N)cn3)CC2)c1", "INHIBITION": 5.9},
      {"smiles": "O=C(CC1CC1)N[C@@H]1CN(Cc2nccs2)C[C@@H]2CCCO[C@@H]21", "INHIBITION": 29},
      {"smiles": "Cc1nn(C)c2nc(N3CCNC(=O)C3Cc3ccccc3)sc12", "note": "(stereo unspecified)", "INHIBITION": 32.3},
      {"smiles": "Cc1cc(C)n(CC2CCCCN2C(=O)c2ccsc2)n1", "note": "(stereo unspecified)", "INHIBITION": -3.2}
    ]}
  ]
}
